# Results: PubChem BioAssay (NCI)
# About 83,000 compounds went through this panel and 20% of them were active in at least one assay; those are over-represented in the sample as a whole.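 Percent growth is the endpoint: 0 to 100 indicates growth inhibition (40 means 60% inhibition), 0 means no net growth, and negative values indicate cell death.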 Unmarked numbers belong to inactive results. The source made the active and inactive calls. Rule for the calls: active = growth percent below 10; inactive = the rest.
# What was measured:
# Assay in all cases: NCI-60 one-dose screen, 48 h (100 = growth as untreated, 0 = no growth, -100 = all killed)
# Details in all cases: 10 µM unless noted
# T-47D breast = system: T-47D breast
# BT-549 breast = system: BT-549 breast
# MDA-MB-435 melanoma = system: MDA-MB-435 melanoma
# SW-620 colon = system: SW-620 colon
# MCF7 breast = system: MCF7 breast
# HCT-116 colon = system: HCT-116 colon
# HCC-2998 colon = system: HCC-2998 colon
# KM12 colon = system: KM12 colon
Compound,growth (T-47D breast),growth (BT-549 breast) [%],growth (MDA-MB-435 melanoma),growth (SW-620 colon),growth (MCF7 breast),growth (HCT-116 colon),growth (HCC-2998 colon),growth (KM12 colon)
COc1ccc(C(=O)N2N=C(c3ccc(Br)cc3)CC2c2cn(-c3ccccc3)nc2-c2ccccc2)cc1 (stereo not drawn),61.1%,87.7,48.6%,29.6%,33.8%,-23.3% (active),55.9%,55.6%
O=C1C(Cl)=C(Nc2ccc(Nc3ccccc3)c(NC3=C(Cl)C(=O)c4ccccc4C3=O)c2)C(=O)c2ccccc21,14.9%,53.3,113%,33.8%,73.7%,51.2%,55.1%,31.6%
CC(=O)c1ccc2c(c1)c1ccccc1n2C,103%,96.1,99.3%,113%,86.4%,96.7%,100%,97.9%
O=C(N/N=C\c1ccc(Cl)cc1)C(=O)N/N=C\c1ccc(Cl)cc1,99.2%,95.4,108%,113%,96.5%,106%,110%,106%
COc1ccc(C(=O)c2no[n+]([O-])c2C(=O)c2ccc(OC)cc2)cc1,24.7%,50.3,44.3%,-82.9% (active),30.9%,-98.1% (active),110%,102%
CC1C(=O)CCCC1=O,96.1%,104,105%,113%,95.8%,113%,109%,113%
COc1cc(-c2nc(/C=C3/C(=O)Nc4ccccc43)c3ccccn23)cc(OC)c1OC,53.7%,94,55.6%,88.7%,40.1%,67.2%,78.1%,47.6%
[2H]c1nc(=Nc2cc(NC(=O)C=C)c(N(C)CCN(C)C)cc2OC)[nH]c(-c2cn(C([2H])([2H])[2H])c3ccccc23)c1[2H],33%,62.9,22.2%,21.1%,23.4%,13.7%,51%,65.3%
CC1=NN(c2cccc(Cl)c2)C(=O)/C1=C\c1cn(-c2nc(N3CCOCC3)nc(N3CCOCC3)n2)c2ccccc12,99.8%,103,100%,110%,98.9%,94.9%,104%,107%
CCC(C)(CC)c1ccc(O)c(C)c1,101%,98.9,109%,107%,99%,96.6%,116%,107%
COc1ccc(C2=NN(C(=O)c3cc(-c4ccc(C)cc4)nc4ccccc34)C(c3cc(-c4ccccc4)nn3-c3ccccc3)C2)cc1 (stereo not drawn),72.7%,90.6,102%,96.7%,88.4%,81.4%,102%,90.8%
CC1(C)NC(=S)NC1=O,91.6%,103,110%,96.9%,99.2%,102%,112%,108%
COc1ccc(-c2nc(SCC(C)C)nc(Nc3ccccc3)c2C#N)cc1,51.3%,101,92.8%,67.8%,75.7%,38.5%,99.3%,97.9%
CCCC(=O)NNc1[nH]c(-c2cc(OC)c(OC)c(OC)c2)cc1C(=O)OCC,82.1%,100,101%,109%,117%,93%,95.3%,125%
COc1ccc(Cn2cc3c(c2)-c2oncc2CC3)cc1OC,47.5%,59.4,-46.2% (active),21.9%,7.49% (active),4.37% (active),-37.5% (active),5.46% (active)
COc1ccc(Cn2cc3c(c2-c2ccccc2)CCc2cnoc2-3)cc1N,37.2%,36.2,-27.9% (active),23.5%,16%,9.53% (active),-1.21% (active),6.52% (active)

Compound,growth (T-47D breast),growth (BT-549 breast) [%],growth (MDA-MB-435 melanoma),growth (SW-620 colon),growth (MCF7 breast),growth (HCT-116 colon),growth (HCC-2998 colon),growth (KM12 colon)
CN(CCC#N)c1ccc(/C=C(\C#N)c2cccc(C(F)(F)F)c2)cc1,56.7%,60.1,1.34% (active),40.4%,34.2%,57.6%,78.5%,38.5%
CCCCCCCCCCCCCCCCCC(=O)Nc1ccc(O)cc1,93.6%,62.8,107%,98.6%,98.9%,106%,120%,100%
COC1=C(OC)C(=O)c2ccccc2C1=O,59.1%,101,111%,97%,86.3%,96.2%,94.5%,105%
CCN(CC)C(=O)C1(C)CCCC2(C)c3cc(OC(C)=O)ccc3CCC12 (stereo not drawn),71.7%,95.4,72.9%,89.1%,87.9%,84.9%,109%,82.2%
CC(=O)Nc1ccc(CC#N)cc1Br,94.4%,109,104%,99.3%,96.7%,96.8%,96.7%,107%
CCOC1=C(Cl)C(=O)C(OCC)=C(Cl)C1=O,93.5%,114,100%,110%,99.5%,113%,91.2%,98.3%
CCCCCCCCCCCCCCCCCC1=NCCN1CCNC(C)=O,85.8%,99.1,103%,107%,79.2%,69.1%,92.3%,73.4%
O=C(CN1CCN(c2cccc(Cl)c2)CC1)N1CCN(c2nnc(-c3ccc(Cl)cc3)c(-c3ccc(Cl)cc3)n2)CC1,50.1%,87.8,72.3%,76.7%,55.4%,53.5%,83.6%,57.6%
Cc1ccc2c(O)c(O)cc(NC(C)CCCN)c2n1 (stereo not drawn),63.3%,91.1,114%,73.2%,13.3%,34.7%,60.4%,109%
CC(=O)Oc1cc2ccccc2cc1C(C)C,101%,112,102%,99.7%,98%,97.1%,99.2%,118%
COc1cc(/C=C/C(=O)/C=C(/C=C/c2ccc(OC(C)=O)c(OC)c2)OB(F)F)ccc1OC(C)=O,41.9%,37.3,41%,17.5%,21.5%,6.64% (active),100%,73.8%
O=C1C(Br)=CC2C1C1C3CCC3C2(Br)C12OCCO2 (stereo not drawn),3.72% (active),45.6,23.7%,17.3%,2.12% (active),16.1%,74.8%,44.9%
CCCCCCCCCCCCCCCCC(=O)O.CCCCCCCCCCCCCCCCCC(=O)O.CCCCCCCCCCCCCCCCCC(=O)O.CCCCCCCCCCCCCCCCCC(=O)O.CCCCCCCCCCCCCCCCCC(=O)O.CO[CH-]OC12COC1CC(O)C1(C)C(O)C(OC(C)O)C3=C(C)C(OC(=O)C(O)C([NH-])c4ccccc4)CC(O)(C(OC(=O)c4ccccc4)C21)C3(C)C.[Cu+].[Zn].[Zn].[Zn].[Zn].[Zn] (stereo not drawn),45.9%,46.2,10.9%,44.7%,22.1%,13.3%,21.6%,19.9%
COC(=O)c1cc(Nc2ccc(O)c3c2C(=O)c2c([N+](=O)[O-])ccc(O)c2C3=O)cc(C(=O)OC)c1,68.9%,44.7,-84.4% (active),13.1%,33.3%,36.1%,36.3%,88.7%
COc1ccccc1Cn1cc2c(c1)-c1oncc1CC2,52%,67.4,-53.7% (active),27%,13.4%,9.05% (active),-43.1% (active),6.78% (active)
